One assay has as its system Staphylococcus aureus. In words: Antibacterial activity against Staphylococcus aureus MRSA ATCC 43300 (CO-ADD:GP_020); MIC in CAMBH media using NBS plates, by Resazurin F(560/590). It is filed as functional. The note with it: Concentration 20 uM, ASSAY_TEST Inhibition of Bacterial Growth, detection method Resazurin, Fluorescence (ex560/em590), MEDIA CAMHB, plate type 384well, CORNING #3640, time 18 hr. (The colour change of resazurin is a common sign of viable cells or microbes.)

Another assay deals with Acinetobacter baumannii. In words: Antibacterial activity against Acinetobacter baumannii ATCC 19606 (CO-ADD:GN_034); MIC in CAMBH media using NBS plates, by Resazurin F(560/590). It is filed as functional. The note with it: Concentration 20 uM, ASSAY_TEST Inhibition of Bacterial Growth, detection method Resazurin, Fluorescence (ex560/em590), MEDIA CAMHB, plate type 384well, CORNING #3640, time 18 hr.

The next assay has as its system Escherichia coli. In words: Antibacterial activity against Escherichia coli ATCC 25922 (CO-ADD:GN_001); MIC in CAMBH media using NBS plates, by Resazurin F(560/590). The assay is classed as functional. The note with it: Concentration 20 uM, ASSAY_TEST Inhibition of Bacterial Growth, detection method Resazurin, Fluorescence (ex560/em590), MEDIA CAMHB, plate type 384well, CORNING #3640, time 18 hr.

A further assay has as its system Klebsiella pneumoniae. The note with it: Concentration 20 uM; ASSAY_TEST Inhibition of Bacterial Growth; detection method Absorption (OD600); MEDIA CAMHB; plate type 384well; NBS; CORNING #3640; time 18 hr.
The test system of the next assay is Candida albicans. The note with it: 20 µM.
The next assay concerns Cryptococcus neoformans. The note with it: Concentration 20 uM; ASSAY_TEST Inhibition of Fungal Growth; detection method Resazurin; Absorption (OD600-OD570); plate type 384well; NBS; CORNING #3640.

For part of these data: Results with a measured potency or affinity are listed apart.

Results on 24 compounds are retold here after ChEMBL document CHEMBL4296182, “CO-ADD screening of NIH NCI Diversity Set V”.

The term Inhibition denotes the relative decrease from the control value, in per cent. As to `O=C1C(Br)=Cc2cccc3cccc1c23`, the Inhibition in the assay on Staphylococcus aureus is 13.47%; with Acinetobacter baumannii it was -14.96%; with Escherichia coli, 6.58%; in the assay with Klebsiella pneumoniae, 7.6%; with Candida albicans it was 32.2%; in the assay on Cryptococcus neoformans, 12.78%.

Regarding `CS/C(=C\c1ccc(C(=O)c2ccc(C)cc2)n1C)[S+](C)[O-]` (centres undefined), the Inhibition in the assay on Staphylococcus aureus came to 7.5%; in the assay with Acinetobacter baumannii, 7.53%; in the assay with Escherichia coli, 1.09%; in the assay with Klebsiella pneumoniae, 18.35%; in the assay with Candida albicans, 3.75%; in the assay with Cryptococcus neoformans, 1.32%.

With `Cc1cc(N(C)C)ccc1/N=N/c1ccc2ncccc2c1`, the Inhibition in the assay on Staphylococcus aureus was 1.18%; in the assay on Acinetobacter baumannii, -8.44%; in the assay with Escherichia coli it was 5.41%; with Klebsiella pneumoniae, 5.32%; with Candida albicans, 3.26%; with Cryptococcus neoformans, -12.5%.

On to `N=C(N)NC(=N)Nc1ccc(O)cc1`, for which the Inhibition is 11.3% in the assay on Staphylococcus aureus; -14.34% in the assay on Acinetobacter baumannii; 13.43% in the assay on Escherichia coli; 0.41% in the assay with Klebsiella pneumoniae; 0.07% in the assay on Candida albicans; -11.16% with Cryptococcus neoformans.

For `COc1cc(-c2ccc(NC(=O)NC3CC3)c(OC)c2)ccc1NC(=O)NC1CC1`, the Inhibition in the assay on Staphylococcus aureus is 15.12%; in the assay with Acinetobacter baumannii, -9.96%; in the assay with Escherichia coli, 13.19%; in the assay on Klebsiella pneumoniae, 5.08%; in the assay on Candida albicans, 3.52%; with Cryptococcus neoformans, -5.24%.

Regarding `Oc1ccc(Nc2ccc3ccccc3c2)cc1`, the Inhibition in the assay with Staphylococcus aureus is -6.35%; with Acinetobacter baumannii, -10.62%; in the assay on Escherichia coli, -3.9%; in the assay on Klebsiella pneumoniae it was 4.89%; in the assay with Candida albicans, 3.31%; in the assay with Cryptococcus neoformans, -6.09%.

For `CN(C)CC1C2CCC(C2)C1O` (centres undefined), the Inhibition in the assay with Staphylococcus aureus was 7.18%; in the assay with Acinetobacter baumannii it was -12.67%; in the assay on Escherichia coli, 8.84%; in the assay with Klebsiella pneumoniae, 23.62%; in the assay with Candida albicans it was 0.82%; in the assay on Cryptococcus neoformans, -7.67%.

Regarding `COc1cc(Cl)c(CC(=O)c2c[nH]c3ccccc23)cc1OC`, the Inhibition with Staphylococcus aureus is -6.42%; with Acinetobacter baumannii, 2.77%; with Escherichia coli, -1.53%; in the assay on Klebsiella pneumoniae, 5.86%; with Candida albicans, 3.17%; in the assay on Cryptococcus neoformans, -1.97%.

With `O=S(=O)(Oc1ccc(Cl)cc1)c1cccc2cccnc12`, the Inhibition in the assay on Staphylococcus aureus is 11.37%; with Acinetobacter baumannii, -12.19%; with Escherichia coli it was 8.94%; in the assay with Klebsiella pneumoniae, 7.96%; in the assay with Candida albicans it was -1.21%; in the assay with Cryptococcus neoformans, -3.12%.

With `N[C@H](C(=O)O)[C@H]1ON=C(Cl)[C@@H]1O`, the Inhibition in the assay with Staphylococcus aureus is 11.62%; with Acinetobacter baumannii it was -0.47%; with Escherichia coli it was 10.43%; with Klebsiella pneumoniae it was 5%; in the assay on Candida albicans it was 2.6%; in the assay on Cryptococcus neoformans, -3.55%.

Regarding `Cl/N=C1/C=CC=C/C1=N/Cl`, the Inhibition was -18.23% in the assay on Staphylococcus aureus; -7.09% with Acinetobacter baumannii; 4.05% with Escherichia coli; -1.59% in the assay on Klebsiella pneumoniae; -1.15% in the assay with Candida albicans; -1.81% with Cryptococcus neoformans.

On to `Oc1ccnc2c(Cl)cccc12`, for which the Inhibition is 7.28% in the assay with Staphylococcus aureus; 2.93% with Acinetobacter baumannii; -8.1% with Escherichia coli; 5.9% in the assay with Klebsiella pneumoniae; 3.54% with Candida albicans; 14.14% with Cryptococcus neoformans.

As for `O=C(O)c1cc2ccccc2cc1Nc1ccccc1`, the Inhibition in the assay with Staphylococcus aureus is 0.16%; in the assay with Acinetobacter baumannii, 5.64%; in the assay with Escherichia coli, -16.93%; with Klebsiella pneumoniae, 8.83%; with Candida albicans, 12.2%; in the assay on Cryptococcus neoformans it was 17.2%.

As for `COc1cc(C2NC(=O)C(C#N)=C(Nc3cccc(C)c3)S2)ccc1O` (centres undefined), the Inhibition in the assay on Staphylococcus aureus is 16.64%; in the assay on Acinetobacter baumannii, 5.33%; in the assay with Escherichia coli, 14.44%; in the assay with Klebsiella pneumoniae, 11.49%; in the assay on Candida albicans it was 1.94%; with Cryptococcus neoformans, -8.18%.

Regarding `O=c1n(CC2CO2)c(=O)n(CC2CO2)c(=O)n1CC1CO1` (centres undefined) [TEROXIRONE], the Inhibition with Staphylococcus aureus is 0.12%; in the assay on Acinetobacter baumannii it was -10.62%; with Escherichia coli, 4.44%; in the assay with Klebsiella pneumoniae, 8.68%; with Candida albicans, 3.23%; with Cryptococcus neoformans it was -12.57%.

As for `Oc1ccccc1Nc1ccccn1`, the Inhibition in the assay on Staphylococcus aureus was 8.12%; in the assay on Acinetobacter baumannii, -5.24%; in the assay with Escherichia coli, 13.47%; in the assay on Klebsiella pneumoniae, 16.23%; with Candida albicans it was 1.04%; in the assay on Cryptococcus neoformans it was -3.55%.

On to `CC(C)=C(c1ccc(Cl)cc1)c1c(N)ncnc1N`, for which the Inhibition was 3.52% in the assay on Staphylococcus aureus; -10.84% in the assay on Acinetobacter baumannii; 10.95% in the assay with Escherichia coli; 14.5% in the assay with Klebsiella pneumoniae; -0.84% with Candida albicans; -5.15% in the assay with Cryptococcus neoformans.

In the case of `CS(=O)(=O)Nc1nc2ccccc2[nH]1`, the Inhibition with Staphylococcus aureus is 10.98%; in the assay on Acinetobacter baumannii, 4.83%; in the assay on Escherichia coli, -1.14%; in the assay with Klebsiella pneumoniae, 15.79%; in the assay on Candida albicans, 3.39%; with Cryptococcus neoformans, -3.84%.

For the compound `CC1(C)OC2CC(=O)OCC23C1CC(=O)C1(C)C3CCC2(C)C(c3ccoc3)OC(=O)C3OC321` (centres undefined), the Inhibition in the assay with Staphylococcus aureus is 21.22%; in the assay with Acinetobacter baumannii, -6.97%; in the assay with Escherichia coli it was 8.41%; in the assay on Klebsiella pneumoniae it was 8.88%; in the assay on Candida albicans, 0.13%; in the assay with Cryptococcus neoformans, -7.86%.

Regarding `COCC(=O)Oc1cc(-c2ccc(C)cc2C)c(OC(=O)COC)c(-c2ccc(C)cc2C)c1`, the Inhibition with Staphylococcus aureus is 8.14%; with Acinetobacter baumannii, -8.27%; in the assay on Escherichia coli, 6.56%; in the assay on Klebsiella pneumoniae it was 4.04%; with Candida albicans, 7.18%; with Cryptococcus neoformans, -1.11%.

On to `Nc1nc(Cl)cc(Nc2ccccc2Cl)n1`, for which the Inhibition with Staphylococcus aureus is 12.37%; in the assay on Acinetobacter baumannii, 13.94%; with Escherichia coli, -7.98%; in the assay with Klebsiella pneumoniae, 12.81%; in the assay with Candida albicans it was 7.79%; with Cryptococcus neoformans, 1.11%.

Regarding `O=C(O)c1ccc(N2CCCCC2)cc1O`, the Inhibition in the assay on Staphylococcus aureus is 7.99%; with Acinetobacter baumannii it was -7.54%; with Escherichia coli it was 7.11%; in the assay on Klebsiella pneumoniae, 12.65%; in the assay with Candida albicans it was 8.64%; with Cryptococcus neoformans, -11.23%.

Consider `O=[N+]([O-])c1cccnc1Oc1cccnc1`, for which the Inhibition in the assay with Staphylococcus aureus is 16.25%; with Acinetobacter baumannii it was -14.38%; with Escherichia coli it was 11.2%; with Klebsiella pneumoniae, 9.34%; in the assay on Candida albicans it was -2.59%; with Cryptococcus neoformans, -10.27%.

For the compound `CC(C)COC(=O)NC1c2ccccc2Oc2ccccc21`, the Inhibition in the assay with Staphylococcus aureus was 8.22%; with Acinetobacter baumannii it was -2.15%; in the assay on Escherichia coli, 3.09%; in the assay with Klebsiella pneumoniae, 8.74%; in the assay on Candida albicans, 5.64%; in the assay with Cryptococcus neoformans, -2.37%.
